Data: PubChem BioAssay (NCI)
The panel holds about 83,000 compounds, 20% with a hit somewhere; the sample as a whole holds those more often.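 The endpoint reported here, percent growth, reads 100 for growth as untreated, 0 for no net growth and -100 for all cells dead.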 Calls of active or inactive are those of the source. The calls were made as follows: active = growth percent below 10; inactive = the rest.

These compounds were tested on T-47D breast (assay: NCI-60 one-dose screen, 48 h (100 = growth as untreated, 0 = no growth, -100 = all killed)). Conditions: 10 µM unless noted.

Row | SMILES | growth
1 | Cc1nc2sc(C(=O)Nc3cccc4ccccc34)c(N)c2cc1C(O)c1ccccc1 (centres undefined) | 45.4% (inactive)
2 | COc1ccc(C(=O)N2c3ccccc3Sc3ccccc32)c(OC)c1 | 41.5% (inactive)
3 | Cc1nc2sc(C(=O)Nc3ccc(Br)cc3)c(N)c2cc1C(O)c1ccccc1 (centres undefined) | 45.6% (inactive)
4 | CNc1nnc2n(-c3ccccc3)c(=O)c3cnn(-c4ccccc4)c3n12 | 37.1% (inactive)
5 | [O-]/[N+](=C\c1ccc(-n2cc(Cc3ccccc3Cc3cn(-c4ccc(/C=[N+](/[O-])c5ccccc5)cc4)nn3)nn2)cc1)c1ccccc1 | 93.8% (inactive)
6 | COc1ccc(/C=N\Nc2nc(SCCC(C)C)nc(-c3ccc(OC)cc3)c2C#N)cc1 | 23.1% (inactive)
7 | COC1/C=C/OC2(C)Oc3c(C)c(O)c4c(O)c(c(/C=N/Nc5ccc([N+](=O)[O-])cc5[N+](=O)[O-])c(O)c4c3C2=O)NC(=O)C(C)=C/C=C/C(C)C(O)C(C)C(O)C(C)C(OC(C)=O)C1C (centres undefined) | -31.2% (active)
8 | COc1cc(OC)c(NC(=O)c2cc3ccccc3cc2O)cc1Cl | 78.7% (inactive)
9 | CC(C)(C)[Si](C)(C)OC1[C@@H](CNC(=O)NC(=O)NC(N)=O)O[C@@H](n2cnc3c(NC(=O)Nc4ccccc4)ncnc32)[C@H]1O[Si](C)(C)C(C)(C)C (some centres undefined) | 82.8% (inactive)
10 | COc1ccc(C/C(C)=C(\c2ccc(Cl)cc2)c2ccc(OCCN3CCCCC3)cc2)cc1 | 75.1% (inactive)
11 | Cc1ccc(C(=O)c2ccc(CC(=O)N/N=C/c3ccccc3O)n2C)cc1 | 75.6% (inactive)
12 | CCO/C=N/C1=C(C#N)C(c2ccc(Cl)cc2)c2sc3c(F)cccc3c2O1 (centres undefined) | 54.8% (inactive)
13 | CCCCNC(=O)Oc1ccc(/C(=C(/C)Cc2ccc(OC)cc2)c2ccc(OCCN(CC)CC)cc2)cc1 | 42.1% (inactive)
14 | COc1cc2oc(-c3cccc(NC(=O)c4ccccc4)c3)cc(=O)c2c(OC)c1OC | 50.2% (inactive)

Each compound was assayed on BT-549 breast in the same assay as above. Conditions: 10 µM unless noted.

Row | SMILES | growth
15 | CN1C(=O)/C(=C\c2nc([P+](c3ccccc3)(c3ccccc3)c3ccccc3)c(N3CCOCC3)o2)SC1=S | 26.5% (inactive)
16 | COc1ccc2c(c1)c(-c1nc(-c3c[nH]c4ccncc34)cs1)cn2C | 77.3% (inactive)
17 | COc1ccc(C(=O)c2cc3c(N)c(C(=O)Nc4ccc(C)cc4)sc3nc2C)cc1 | 46.5% (inactive)
18 | COc1cc2nc3cc([N+](=O)[O-])ccc3c(NCCNCC(C)O)c2cc1OC (centres undefined) | -40.5% (active)
19 | Cc1sc2nc(NCCc3c[nH]c4ccc(Cl)cc34)[nH]c(=O)c2c1C | 74.2% (inactive)
20 | CC/C(=C(/c1ccc(Cl)cc1)c1ccc(OCCN(C)C)cc1)c1ccc(Cl)cc1 | 82.7% (inactive)
21 | CNC(=O)c1[nH]cc(-c2ccc(OC)cc2)c1-c1cc(OC)c2c(c1OC)OCO2 | 97.4% (inactive)
22 | C=CCc1c(O)c(C(=O)/C=C/c2ccccc2)c(OC)c2ccoc12 | 34.3% (inactive)
23 | COc1ccc(-c2cc(-c3ccc(Cl)cc3)c(C#N)c(=O)n2Cc2ccc(C(=O)Nc3ccccc3N)cc2)cc1 | 56.5% (inactive)
24 | COc1ccc(/C=C/C(=O)c2cccc(OCCCCOc3cccc(C(=O)/C=C/c4ccc(OC)c(OC)c4)c3)c2)cc1OC | 60.7% (inactive)
25 | CCOC(=O)c1ccc(NC(=O)c2nc(-c3cc(OC)c(OC)c(OC)c3)n(-c3ccc(Cl)cc3)n2)cc1 | 74.6% (inactive)
26 | Cc1ccc(CNc2ccc3nc(CCC4CCCCC4)[nH]c3c2)cc1 | 88% (inactive)
27 | CC(=O)c1c(C)nc(SCC(=O)Nc2cccc(O)c2)n1-c1ccc(Cl)cc1 | 93.1% (inactive)
28 | Cc1ccc2c(c1)=C/C(=C\c1cc(-c3ccccc3)oc1O)C(=O)N=2 | 94.3% (inactive)
29 | O=C(CSc1nnc(-c2cnccn2)n1-c1ccccc1)c1ccc(Cl)cc1 | 91.6% (inactive)
30 | CCC(=C(c1ccc(OCCN2CCCCC2)cc1)c1ccc(OCCN2CCCCC2)cc1)c1ccc(Cl)cc1 | -91.7% (active)
31 | O=C(Nc1ccc(Oc2cccc(Cl)c2)c(Cl)c1)c1cnccn1 | 57.4% (inactive)
32 | CCCNc1nc2ccccc2c2c1S(=O)(=O)c1ccc(Cl)cc1C2=O | 23% (inactive)
33 | C=CCOC(=O)Nc1cccn([C@H](Cc2ccccc2)C(=O)NCCC(C)C)c1=O | 132% (inactive)
34 | N#Cc1c(-c2ccc(Cl)cc2)nc(NN2C(=O)c3ccccc3C2=O)nc1N1CCOCC1 | 112% (inactive)

Row | SMILES | growth
35 | N#Cc1nc(-c2ccc(F)cc2)oc1S(=O)(=O)N1CCCCC1 | 80% (inactive)
36 | COc1ccc2cc1Oc1ccc(cc1)C[C@H]1c3c(cc4c(c3Oc3cc5c(cc3OC)CCN(C)[C@@H]5C2)OCO4)CCN1C | 52% (inactive)
37 | C=C1C(=O)O[C@H]2[C@H]1CC/C(COC(=O)/C=C\C(=O)NCc1ccc(Cn3c(=O)sn(CCI)c3=O)cc1)=C\CC[C@@]1(C)O[C@@H]21 | 71.9% (inactive)
38 | CCOC(=O)c1c(NC(=O)c2ccc(Cl)cc2)sc2c(CN(C)C)c(O)ccc12 | 100% (inactive)
39 | CSc1nc(N)c(NS(=O)(=O)c2ccc(C(C)=O)cc2)c(=O)[nH]1 | 98.4% (inactive)
40 | COc1cc2c(c(OC)c1OC)CCC(c1cccc(C(=O)Nc3cccc(Cl)c3)c1)O2 (centres undefined) | 67.5% (inactive)
41 | Cc1nc2sc(C(=O)Nc3cccc4ccccc34)c(N)c2cc1C(O)c1ccccc1 (centres undefined) | 40.2% (inactive)
42 | COc1ccc(C(=O)N2c3ccccc3Sc3ccccc32)c(OC)c1 | 16.9% (inactive)
43 | Cc1nc2sc(C(=O)Nc3ccc(Br)cc3)c(N)c2cc1C(O)c1ccccc1 (centres undefined) | 71.1% (inactive)
44 | CNc1nnc2n(-c3ccccc3)c(=O)c3cnn(-c4ccccc4)c3n12 | 74% (inactive)
45 | [O-]/[N+](=C\c1ccc(-n2cc(Cc3ccccc3Cc3cn(-c4ccc(/C=[N+](/[O-])c5ccccc5)cc4)nn3)nn2)cc1)c1ccccc1 | 83.3% (inactive)
46 | COc1ccc(/C=N\Nc2nc(SCCC(C)C)nc(-c3ccc(OC)cc3)c2C#N)cc1 | 93.1% (inactive)
47 | COC1/C=C/OC2(C)Oc3c(C)c(O)c4c(O)c(c(/C=N/Nc5ccc([N+](=O)[O-])cc5[N+](=O)[O-])c(O)c4c3C2=O)NC(=O)C(C)=C/C=C/C(C)C(O)C(C)C(O)C(C)C(OC(C)=O)C1C (centres undefined) | 13.7% (inactive)
48 | COc1cc(OC)c(NC(=O)c2cc3ccccc3cc2O)cc1Cl | -25.9% (active)
49 | CC(C)(C)[Si](C)(C)OC1[C@@H](CNC(=O)NC(=O)NC(N)=O)O[C@@H](n2cnc3c(NC(=O)Nc4ccccc4)ncnc32)[C@H]1O[Si](C)(C)C(C)(C)C (some centres undefined) | 95.4% (inactive)
50 | COc1ccc(C/C(C)=C(\c2ccc(Cl)cc2)c2ccc(OCCN3CCCCC3)cc2)cc1 | 96.7% (inactive)
51 | Cc1ccc(C(=O)c2ccc(CC(=O)N/N=C/c3ccccc3O)n2C)cc1 | 85.1% (inactive)
52 | CCO/C=N/C1=C(C#N)C(c2ccc(Cl)cc2)c2sc3c(F)cccc3c2O1 (centres undefined) | 68.8% (inactive)
53 | CCCCNC(=O)Oc1ccc(/C(=C(/C)Cc2ccc(OC)cc2)c2ccc(OCCN(CC)CC)cc2)cc1 | 87.1% (inactive)
54 | COc1cc2oc(-c3cccc(NC(=O)c4ccccc4)c3)cc(=O)c2c(OC)c1OC | 74.1% (inactive)
